This note sets out measurements from PubChem BioAssay (NCATS).

“And” between values parts separate entries of the source, which are not always exact repeats. Equal entries are not always repeated. Values without a mark were called inactive. Records with an inconclusive call do not appear. The source made the active and inactive calls. Unless noted, calls follow the shape of the dose curve; as a rule, active = well fitted curve in the direction sought with a large enough effect; inconclusive = small, poorly fitted or top-dose-only effect, or another doubt; inactive = no such curve, though single readings can be large; an effect the other way counts as inactive or inconclusive.

T1 sequence (P35557 whole entry, looked up): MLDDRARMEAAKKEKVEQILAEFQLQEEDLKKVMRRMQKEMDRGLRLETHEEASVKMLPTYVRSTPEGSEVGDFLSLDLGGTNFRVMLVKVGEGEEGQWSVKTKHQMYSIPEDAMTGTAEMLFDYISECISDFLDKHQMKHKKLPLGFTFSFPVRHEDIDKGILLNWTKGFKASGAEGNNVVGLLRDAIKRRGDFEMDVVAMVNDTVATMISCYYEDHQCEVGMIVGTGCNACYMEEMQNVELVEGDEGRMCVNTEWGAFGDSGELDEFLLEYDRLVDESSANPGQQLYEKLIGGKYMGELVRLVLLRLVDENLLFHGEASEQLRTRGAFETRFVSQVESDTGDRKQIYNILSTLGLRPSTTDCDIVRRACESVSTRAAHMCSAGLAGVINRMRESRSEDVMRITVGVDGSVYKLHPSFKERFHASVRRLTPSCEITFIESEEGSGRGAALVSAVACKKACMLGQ
T1 sequence (Q14397 whole entry, looked up): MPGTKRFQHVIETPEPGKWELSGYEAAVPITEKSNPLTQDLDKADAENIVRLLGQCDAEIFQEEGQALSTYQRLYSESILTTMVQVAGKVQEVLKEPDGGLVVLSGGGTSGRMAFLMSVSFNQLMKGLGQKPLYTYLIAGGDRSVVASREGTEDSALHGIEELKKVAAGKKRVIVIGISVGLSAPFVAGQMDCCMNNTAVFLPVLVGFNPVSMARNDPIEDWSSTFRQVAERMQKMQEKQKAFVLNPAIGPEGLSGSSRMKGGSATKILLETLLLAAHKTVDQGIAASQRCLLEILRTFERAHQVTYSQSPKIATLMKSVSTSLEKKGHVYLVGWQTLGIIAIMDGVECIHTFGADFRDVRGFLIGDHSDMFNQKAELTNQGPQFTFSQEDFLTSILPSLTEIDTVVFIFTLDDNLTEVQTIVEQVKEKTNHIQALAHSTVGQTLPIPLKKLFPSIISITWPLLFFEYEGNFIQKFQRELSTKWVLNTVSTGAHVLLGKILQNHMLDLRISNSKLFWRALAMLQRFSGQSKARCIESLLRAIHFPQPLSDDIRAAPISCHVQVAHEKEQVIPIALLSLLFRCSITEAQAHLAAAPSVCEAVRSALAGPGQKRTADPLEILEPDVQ

System in the first assay: not listed separately
Description: qHTS assay for small molecule agonists of the antioxidant response element (ARE) signaling pathway measured by Nrf2-dependant transcriptional activity (AID 720636; active = well fitted curve in the direction sought with a large enough effect in the repeat runs; an effect the other way counts as inactive or inconclusive; also: % of control where 0% means no effect). The following applies: ARE-luc HepG2, Nrf2 luciferase reporter, 16 h; series mostly up to 92.4 µM; activation: at the top concentration. The method in brief: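 ARE-luc HepG2 cells carrying an Nrf2-responsive luciferase reporter were plated in medium with 1% dialyzed FBS, left 6 hr at 37 C to attach, then exposed to compound for 16 hr. Luciferase luminescence was read after ONE-Glo addition.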
Turning to `Cc1cc2c(C(C)C)c(O)c(O)c(C=O)c2c(O)c1-c1c(C)cc2c(C(C)C)c(O)c(O)c(C=O)c2c1O`, the “activation” value was -4.41%.

`CNCC(O)c1ccc(O)cc1` (centres undefined): the “activation” value was 0.679%.

Regarding `C[C@]12CCC(=O)C(O)=C1CC[C@@H]1[C@@H]2CC[C@]2(C)C(=O)CC[C@@H]12`, the “activation” value is 0.399%.

On to `C[C@@H]1O[C@@H](O[C@H]2C[C@@H](O)[C@]3(CO)[C@H]4[C@H](O)C[C@]5(C)[C@@H](C6=CC(=O)OC6)CC[C@]5(O)[C@@H]4CC[C@]3(O)C2)[C@H](O)[C@H](O)[C@H]1O`, for which the “activation” value was -1.99%.

For the compound `CCCC(C)(COC(N)=O)COC(=O)NC(C)C` (centres undefined), the Potency result was “inactive”.

On to `C=C(C)[C@H]1Cc2c(ccc3c2O[C@@H]2COc4cc(OC)c(OC)cc4[C@@H]2C3=O)O1`, for which the “activation” value was -2.54%.

For `NCC(O)c1ccc(O)cc1` (centres undefined), the “activation” value is 0.665%.

Regarding `Nc1ccncc1`, the “activation” value was 0.264%.

System in the next assay: not listed separately
Description: qHTS assay for small molecule antagonists of the retinoid-related orphan receptor gamma (ROR-gamma) signaling pathway - cell viability counter screen (AID 720652; active = well fitted curve in the direction sought with a large enough effect in the repeat runs; an effect the other way counts as inactive or inconclusive;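 also: CHO reporter cells with doxycycline-induced ROR-gamma expression; compound exposure lasted 16 hr before ATP read; % is scaled to controls: 0 for no effect and ±100 for the full control effect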). The note with it: RORgamma reporter cell line viability counter screen; series mostly up to 92.2 µM; activity change, negative = cytotoxicity: at the top concentration. The method in brief: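 CHO cells carrying TET-inducible ROR and RORE-luciferase reporter, plated 5 hr, then dosed with compound plus doxycycline. After 16 hr at 37 C, viability read as intracellular ATP by CellTiter-Glo luminescence.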
(In qHTS, concentration-response curves come from the screen itself.)
As to `CNCC(O)c1ccc(O)cc1` (centres undefined), the “activity change, negative = cytotoxicity” value is 5.64%.

For the compound `CCCC(C)(COC(N)=O)COC(=O)NC(C)C` (centres undefined), the “activity change, negative = cytotoxicity” value was 3.87%.

For the compound `NCC(O)c1ccc(O)cc1` (centres undefined), the “activity change, negative = cytotoxicity” value is 8.18%.

System in a further assay: not listed separately
Description: qHTS assay for small molecule agonists of the antioxidant response element (ARE) signaling pathway measured by Nrf2-dependant transcriptional activity - cell viability counter screen (AID 720653; active = well fitted curve in the direction sought with a large enough effect in the repeat runs; an effect the other way counts as inactive or inconclusive; also: % is scaled to controls: 0 for no effect and ±100 for the full control effect). The note with it: ARE-bla HepG2 viability, CellTiter-Glo ATP luminescence, 16 h; max response: hits give low values. The method in brief:
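ARE-bla HepG2 cells treated with compounds for 16 h at 37C; this counter screen measures viability as intracellular ATP by CellTiter-Glo luminescence after 30 min at room temperature.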
`CNCC(O)c1ccc(O)cc1` (centres undefined): the max response is 12.1%.

Take `C[C@]12CCC(=O)C(O)=C1CC[C@@H]1[C@@H]2CC[C@]2(C)C(=O)CC[C@@H]12`: the max response is -0.568%.

With `Cc1cc(SCc2sc(-c3ccc(C(F)(F)F)c(F)c3)nc2C)ccc1OCC(=O)O`, the max response is -1.47%.

Regarding `CCCC(C)(COC(N)=O)COC(=O)NC(C)C` (centres undefined), the max response is -3.52% and -3.1%.

With `NCC(O)c1ccc(O)cc1` (centres undefined), the max response was -9.13%.

Another assay deals with T1, Hexokinase-4 (Homo sapiens) + Glucokinase regulatory protein (Homo sapiens) (UniProt P35557+Q14397). The assay can be described thus: qHTS assay for inhibitors of recombinant human GCK-GKRP interaction: Diaphorase-coupled assay (AID 743205). The note with it: G6PDH/diaphorase resorufin fluorescence; series mostly up to 57.5 µM; activity change, positive = activation: at the top concentration. The method in brief:
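A kinetic fluorescence read (Ex 525/Em 590 nm, every minute for 30 minutes) tracked resorufin from a G6PDH-diaphorase coupled GCK reaction. It contained 10 nM GST-GCK, 10 nM FLAG-GKRP, 5 mM glucose, 0.4 mM ATP in Hepes pH 7.6. Normalized to with/without-enzyme DMSO controls.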
On to `c1ccc(C2CC2)c(OCC2=NCCN2)c1`, for which the “activity change, positive = activation” value was 0.173%.

As for `CCCN1CCC[C@@H]2Cc3nc(N)ncc3C[C@H]21`, the “activity change, positive = activation” value was -11.5%.

As for `CNCC(O)c1ccc(O)cc1` (centres undefined), the “activity change, positive = activation” value is -2.58%.

For `CC(O)(CS(=O)(=O)c1ccc(F)cc1)C(=O)Nc1ccc(C#N)c(C(F)(F)F)c1` (centres undefined), the “activity change, positive = activation” value is -4.33%.

As for `Cc1ccc(S(=O)(=O)N[C@@H](CCCCN)C(=O)CCl)cc1`, the “activity change, positive = activation” value was -20.7%.

Consider `COC[C@H]1OC(=O)c2coc3c2[C@@]1(C)C1=C(C3=O)C2CCC(=O)[C@@]2(C)C[C@H]1OC(C)=O` (some centres undefined), for which the “activity change, positive = activation” value is -35.1%.

`C[C@]12CCC(=O)C(O)=C1CC[C@@H]1[C@@H]2CC[C@]2(C)C(=O)CC[C@@H]12`: the “activity change, positive = activation” value is -1.17%.

As for `CCC1(C2=NCCN2)Cc2ccccc2O1` (centres undefined), the “activity change, positive = activation” value is -7.1%.

In the case of `C[C@@H]1O[C@@H](O[C@H]2C[C@@H](O)[C@]3(CO)[C@H]4[C@H](O)C[C@]5(C)[C@@H](C6=CC(=O)OC6)CC[C@]5(O)[C@@H]4CC[C@]3(O)C2)[C@H](O)[C@H](O)[C@H]1O`, the “activity change, positive = activation” value is -2.24%.

As to `CC(CCc1ccccc1)NC(C)C(O)c1ccc(O)cc1` (centres undefined), the “activity change, positive = activation” value was -2.02%.

With `CC(C)=CCOc1c2occc2cc2ccc(=O)oc12`, the “activity change, positive = activation” value is -32.5%.

For `CCCC(C)(COC(N)=O)COC(=O)NC(C)C` (centres undefined), the “activity change, positive = activation” value is -0.223%.

In the case of `C=C(C)[C@H]1Cc2c(ccc3c2O[C@@H]2COc4cc(OC)c(OC)cc4[C@@H]2C3=O)O1`, the “activity change, positive = activation” value was -20.9%.

On to `NCC(O)c1ccc(O)cc1` (centres undefined), for which the “activity change, positive = activation” value was -1.3%.

With `Nc1ccncc1`, the “activity change, positive = activation” value was -0.767%.

As to `CC[C@@H](CO)NC(=O)[C@@H]1C=C2c3cccc4[nH]cc(c34)C[C@H]2N(C)C1`, the “activity change, positive = activation” value was -30.6%.

Another assay addresses T1, Hexokinase-4 (Homo sapiens) + Glucokinase regulatory protein (Homo sapiens). The assay can be described thus: qHTS assay for inhibitors of recombinant human GCK-GKRP interaction: ADP-Glo assay (AID 743206).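 Also: plate controls were DMSO plus enzyme for no effect and no enzyme for full effect.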 The following applies: ADP-Glo luminescence, 60 min, 0% = vehicle-only wells with enzyme present; series mostly up to 76.9 µM; activity, positive = activation: at the top concentration. The method, boiled down:
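GST-GCK and FLAG-GKRP (15 nM each in the dispensed mix, with 2 uM S6P) react with 0.4 mM ATP and 5 mM glucose (final) in Hepes pH 7.6 for 60 min at room temperature. ADP is measured by ADP-Glo luminescence.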
Turning to `c1ccc(C2CC2)c(OCC2=NCCN2)c1`, the “activity, positive = activation” value was 3.1%.

Take `CCCN1CCC[C@@H]2Cc3nc(N)ncc3C[C@H]21`: the “activity, positive = activation” value is -2.16%.

For the compound `CNCC(O)c1ccc(O)cc1` (centres undefined), the “activity, positive = activation” value was 2.77%.

Regarding `CC(O)(CS(=O)(=O)c1ccc(F)cc1)C(=O)Nc1ccc(C#N)c(C(F)(F)F)c1` (centres undefined), the “activity, positive = activation” value is 1.63%.

As to `Cc1ccc(S(=O)(=O)N[C@@H](CCCCN)C(=O)CCl)cc1`, the “activity, positive = activation” value was -3.27%.

In the case of `COC[C@H]1OC(=O)c2coc3c2[C@@]1(C)C1=C(C3=O)C2CCC(=O)[C@@]2(C)C[C@H]1OC(C)=O` (some centres undefined), the “activity, positive = activation” value was 1.2%.

In the case of `C[C@]12CCC(=O)C(O)=C1CC[C@@H]1[C@@H]2CC[C@]2(C)C(=O)CC[C@@H]12`, the “activity, positive = activation” value was -0.33%.

`CCC1(C2=NCCN2)Cc2ccccc2O1` (centres undefined): the “activity, positive = activation” value was 0.248%.

Regarding `C[C@@H]1O[C@@H](O[C@H]2C[C@@H](O)[C@]3(CO)[C@H]4[C@H](O)C[C@]5(C)[C@@H](C6=CC(=O)OC6)CC[C@]5(O)[C@@H]4CC[C@]3(O)C2)[C@H](O)[C@H](O)[C@H]1O`, the “activity, positive = activation” value was 0.535%.

For `CC(CCc1ccccc1)NC(C)C(O)c1ccc(O)cc1` (centres undefined), the “activity, positive = activation” value is 2.71%.

With `CC(C)=CCOc1c2occc2cc2ccc(=O)oc12`, the “activity, positive = activation” value was 3.55%.

As for `CCCC(C)(COC(N)=O)COC(=O)NC(C)C` (centres undefined), the “activity, positive = activation” value is -3.28%.

Regarding `C=C(C)[C@H]1Cc2c(ccc3c2O[C@@H]2COc4cc(OC)c(OC)cc4[C@@H]2C3=O)O1`, the “activity, positive = activation” value is -3.25%.

As to `NCC(O)c1ccc(O)cc1` (centres undefined), the “activity, positive = activation” value is 0.239%.

Regarding `Nc1ccncc1`, the “activity, positive = activation” value was 2.9%.

`CC[C@@H](CO)NC(=O)[C@@H]1C=C2c3cccc4[nH]cc(c34)C[C@H]2N(C)C1`: the “activity, positive = activation” value was -1.57%.

For the next assay the target is unchanged. Description: qHTS assay for inhibitors of recombinant human GCK-GKRP interaction: HTRF assay (AID 743207).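 Also: 0% = DMSO with GCK present and -100% = DMSO wells lacking GCK.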 The following applies: recombinant GCK-GKRP HTRF binding, 60 min; series mostly up to 57.5 µM; activity change, negative = inhibition: at the top concentration. The method, boiled down:
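After 60 min equilibration at room temperature with anti-FLAG XL665 and anti-GST antibodies, FRET ratio (665/615 nm, excitation 320 nm) was read. Proteins: GST-GCK and FLAG-GKRP, each 5 nM, plus 2 uM S6P, pH 7.1 buffer; GCK-free wells define minimum signal.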
In the case of `c1ccc(C2CC2)c(OCC2=NCCN2)c1`, the “activity change, negative = inhibition” value is -0.777%.

For `CCCN1CCC[C@@H]2Cc3nc(N)ncc3C[C@H]21`, the “activity change, negative = inhibition” value was -3.88%.

In the case of `CNCC(O)c1ccc(O)cc1` (centres undefined), the “activity change, negative = inhibition” value is 1.83%.

`CC(O)(CS(=O)(=O)c1ccc(F)cc1)C(=O)Nc1ccc(C#N)c(C(F)(F)F)c1` (centres undefined): the “activity change, negative = inhibition” value was -12.1%.

Turning to `Cc1ccc(S(=O)(=O)N[C@@H](CCCCN)C(=O)CCl)cc1`, the “activity change, negative = inhibition” value is -6.26%.

On to `COC[C@H]1OC(=O)c2coc3c2[C@@]1(C)C1=C(C3=O)C2CCC(=O)[C@@]2(C)C[C@H]1OC(C)=O` (some centres undefined), for which the “activity change, negative = inhibition” value was 12.1%.

Regarding `C[C@]12CCC(=O)C(O)=C1CC[C@@H]1[C@@H]2CC[C@]2(C)C(=O)CC[C@@H]12`, the “activity change, negative = inhibition” value was -7.72%.

With `CCC1(C2=NCCN2)Cc2ccccc2O1` (centres undefined), the “activity change, negative = inhibition” value was 3.11%.

`C[C@@H]1O[C@@H](O[C@H]2C[C@@H](O)[C@]3(CO)[C@H]4[C@H](O)C[C@]5(C)[C@@H](C6=CC(=O)OC6)CC[C@]5(O)[C@@H]4CC[C@]3(O)C2)[C@H](O)[C@H](O)[C@H]1O`: the “activity change, negative = inhibition” value is -11.3%.

For the compound `CC(CCc1ccccc1)NC(C)C(O)c1ccc(O)cc1` (centres undefined), the “activity change, negative = inhibition” value is -2.3%.

Take `CC(C)=CCOc1c2occc2cc2ccc(=O)oc12`: the “activity change, negative = inhibition” value was -26.6%.

As for `CCCC(C)(COC(N)=O)COC(=O)NC(C)C` (centres undefined), the “activity change, negative = inhibition” value is 1.09%.

In the case of `C=C(C)[C@H]1Cc2c(ccc3c2O[C@@H]2COc4cc(OC)c(OC)cc4[C@@H]2C3=O)O1`, the “activity change, negative = inhibition” value is -8.52%.

Regarding `NCC(O)c1ccc(O)cc1` (centres undefined), the “activity change, negative = inhibition” value was -4.7%.

Regarding `Nc1ccncc1`, the “activity change, negative = inhibition” value was 8.95%.

In the case of `CC[C@@H](CO)NC(=O)[C@@H]1C=C2c3cccc4[nH]cc(c34)C[C@H]2N(C)C1`, the “activity change, negative = inhibition” value was 9.9%.
